Hits are enriched below; roughly 2.3% of the tested compounds scored in any of these assays.
YB-1 expr inh – YB-1 expression inhibition | U2OS, qRT-PCR YB-1 vs CDIP delta delta Cp, 16 h; stronger effect = higher value; zero = DMSO, each unit about twofold | hit rate 0.37% among 30,000 | delta delta Cp (YB-1 minus CDIP) (concentration not given with the values);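 active means delta delta Cp rounded down to an integer at or above 3, about 3 SD of DMSO wells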;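 further: higher means less YB-1 transcript or more CDIP transcript relative to DMSO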
U2OS ROS induce – cancer cell ROS induction. U2OS ROS induction, H2DCF-DA fluorescence. ROS induction (% of piperlongumine), % at 10 µM. hit rate 2% among 46,000. AID 624156; in the data active means ROS induction above about 79%, passing the limit was not always enough;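 further: 0% = DMSO vehicle median and 100% = reference compound median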
* hit, by the source's call.

C=C1C2=C(O[C@H](/C(C)=C/C(C)CC(C)CC)[C@@H](O)[C@@H]2O)C(=O)N1OC (some centres not stated) was read as YB-1 expr inh -0.379 and U2OS ROS induce 149.1*.
`C=C1C(=O)O[C@H]2C1[C@H](OC(=O)/C(C)=C/CO)C/C(C)=C\CC[C@@]1(C)OC21` (some centres not stated) gave YB-1 expr inh 0.131 and U2OS ROS induce 72.1.
Screening C=CCn1c(-c2ccc(OC)cc2)csc1=Nc1ccc(Br)cc1 returned U2OS ROS induce 7.7.
For Cc1c(CCNC(NC(=O)c2ccc(Cl)cc2)(C(F)(F)F)C(F)(F)F)c2ccccc2n1C the results were U2OS ROS induce 4.7.
For O=C(Nc1ccc(Cl)cc1)N1N=C2c3ccccc3CCC2C1c1cccs1 (configuration not stated) the results were YB-1 expr inh -0.0352 and U2OS ROS induce 66.2.
For O=C(CCCn1sc2ccccc2c1=O)NC1CCCc2ccccc21 (configuration not stated) the results were U2OS ROS induce -1.5.
For O=C(NC1CCCC1)c1ccc2c(c1)N(Cc1ccccc1)C(=O)CS2 the results were U2OS ROS induce 7.3.
For O=C(NC=Nc1cccnc1)C1COc2ccccc2O1 (configuration not stated) the results were U2OS ROS induce -9.0.
O=C(/C=C/c1ccccc1)Nc1cccnc1Oc1ccc(F)cc1 was read as U2OS ROS induce 18.5.
C=CCNC(=O)[C@H]1[C@@H]2C(=O)O[C@@H](c3ccccc3)[C@@H](c3ccccc3)N2[C@@H](c2ccc(OCCO)cc2)[C@]12C(=O)N(C(=O)OCCOC)c1ccc(C#CC3=CCCCC3)cc12 was read as YB-1 expr inh 0.00677 and U2OS ROS induce 121.9*.
`CCOC(=O)c1c(NC(=O)N2CCOc3ccc(Cl)cc32)sc2c1CCCC2` gave U2OS ROS induce -9.9.
For O=C1CSc2ccc(C(=O)NCc3c(F)cc(F)cc3F)cc2N1 the results were U2OS ROS induce 3.1.
C[C@H](CO)N1C[C@H](C)[C@H](CN(C)S(=O)(=O)c2ccc(Cl)cc2)Oc2ccc(NC(=O)Cn3cnnn3)cc2CC1=O was read as YB-1 expr inh 0.0511 and U2OS ROS induce 126.3*.
Screening COc1ccc(NC(=O)N(C)C[C@H]2Oc3ccc(NS(=O)(=O)c4ccc(OC)cc4)cc3CC(=O)N([C@H](C)CO)C[C@H]2C)cc1 returned YB-1 expr inh -0.0129 and U2OS ROS induce 81.4*.
`C[C@H]1CN([C@@H](C)CO)C(=O)c2cccc(NC(=O)Nc3ccccc3)c2O[C@@H]1CN(C)Cc1ccc(C(=O)Nc2ccccc2N)cc1` gave YB-1 expr inh -0.893 and U2OS ROS induce 144.3*.
For COC(=O)c1cc2sccc2n1Cc1cc(=O)n2ccccc2n1 the results were U2OS ROS induce -12.3.
For O=C(CSc1ccccc1)N1c2ccccc2Sc2ccccc21 the results were U2OS ROS induce -6.6.
`CC(C)C[C@H]1C(=O)N2CCC[C@H]2[C@]2(O)O[C@](NC(=O)[C@@H]3C=C4c5cccc6[nH]c(Br)c(c56)C[C@H]4N(C)C3)(C(C)C)C(=O)N12` gave YB-1 expr inh 0.278 and U2OS ROS induce 106.9*.
For CC(C)NC(=O)Nc1ccc2c(c1)CC(=O)N([C@@H](C)CO)C[C@H](C)[C@H](CN(C)C(=O)Nc1ccc(F)cc1)O2 the results were YB-1 expr inh -0.682 and U2OS ROS induce 111.2*.
`NC(=O)CN1CCCCCC1=O` gave U2OS ROS induce -13.9.
Screening Cc1ccc(S(=O)(=O)N(C)C[C@H]2Oc3ccc(NC(=O)Cn4cnnn4)cc3CC(=O)N([C@@H](C)CO)C[C@@H]2C)cc1 returned YB-1 expr inh -0.0731 and U2OS ROS induce -1.9.
Screening C=CCNC(=O)[C@@H]1[C@H]2C(=O)O[C@H](c3ccccc3)[C@H](c3ccccc3)N2[C@H](c2ccc(OCCO)cc2)[C@@]12C(=O)Nc1ccc(C#CC3(O)CCCCCC3)cc12 returned YB-1 expr inh -0.17 and U2OS ROS induce 85.1*.
`C/C1=C/CC/C(CO)=C\[C@H]2OC(=O)C(CN3CCCC3C(=O)O)[C@@H]2[C@@H](OC(=O)C(C)CO)C1` (some centres not stated) gave YB-1 expr inh 1.76 and U2OS ROS induce 132.1*.
Screening C=C(C)C(=O)O[C@H]1[C@H]2C(=C)C(=O)O[C@@H]2C[C@@H](C)[C@@H]2O[C@@H]2C(=O)[C@](C)(O)[C@@H]1OC(C)=O returned YB-1 expr inh 0.117 and U2OS ROS induce 81.9*.
For O=C(Cn1c(=O)c2cccn2c2ccccc21)NC1CCCc2ccccc21 (configuration not stated) the results were U2OS ROS induce 37.4.
CSc1nnc2c(n1)OC(C)N(C(C)=O)c1ccccc1-2 (configuration not stated) was read as YB-1 expr inh 0.179 and U2OS ROS induce 12.4.
For C[C@@H]1CN([C@H](C)CO)C(=O)Cc2cc(NS(=O)(=O)c3ccc(F)cc3)ccc2O[C@@H]1CN(C)Cc1ccc(-c2ccccc2)cc1 the results were YB-1 expr inh 0.966 and U2OS ROS induce 107.3*.
`Cn1ccnc1SCC(=O)Nc1ccc(S(N)(=O)=O)cc1` gave U2OS ROS induce -10.8.
For CCNC(=S)N1N=C2c3ccccc3CCC2C1c1ccc(F)cc1 (configuration not stated) the results were YB-1 expr inh 0.343 and U2OS ROS induce 101.1*.
Screening C=C1CC[C@@H](O)[C@]2(C)C[C@H]3OC(=O)C(=C)[C@H]3CC12 (some centres not stated) returned YB-1 expr inh -0.479 and U2OS ROS induce 60.0.
`CCOC(=O)Cc1nn(Cc2nc(-c3ccccc3)cs2)c(=O)c2ccccc12` gave U2OS ROS induce -0.9.
Screening COc1ccccc1OCCCSc1nc(-c2ccccc2)cc(=O)[nH]1 returned U2OS ROS induce 125.9*.
Screening C[C@@H]1CN([C@H](C)CO)C(=O)c2cccc(NC(=O)CCCCCC(=O)Nc3ccccc3N)c2O[C@H]1CN(C)Cc1ccc2c(c1)OCO2 returned YB-1 expr inh -0.23 and U2OS ROS induce 106.1*.
For Cc1ccc(CS(=O)Cc2ccc(C(=O)N3CCN(Cc4ccccc4)CC3)o2)cc1 (configuration not stated) the results were U2OS ROS induce -6.3.
`CCC(C)c1ccc(NC(=O)c2ccc(N(CC)CC)cc2)cc1` (configuration not stated) gave YB-1 expr inh 0.172 and U2OS ROS induce 54.0.
O=C(CCCC(=O)Nc1ccc(F)cc1)Nc1ccc(F)cc1 was read as U2OS ROS induce 31.7.
`CN1N=C2c3ccccc3CCC2C1c1ccc(C#N)cc1` (configuration not stated) gave U2OS ROS induce -2.8.
Screening C=CCNC(=O)COc1ccc(Cl)cc1Cl returned YB-1 expr inh 0.525 and U2OS ROS induce 20.2.
C[C@H](CO)N1C[C@H](C)[C@H](CN(C)C(=O)Nc2ccc(F)cc2)Oc2ncc(/C=C/c3ccccc3)cc2C1=O was read as YB-1 expr inh -0.393 and U2OS ROS induce 89.9*.

Source: PubChem (Broad Institute)
